# Assay results from PubChem BioAssay (NCATS).
# Several values for one entry are separate records, joined by “and”; a condition that tells them apart may be missing. Equal entries are not always repeated. Results filed as inconclusive are left out. A call without a number means that no potency is given here. The source holds several records for some structures; these can differ, active in one and inactive in another. Activity calls are given as the source filed them. The call rests on the fitted dose curve; in most records, active means well fitted curve in the direction sought with a large enough effect; inconclusive means small, poorly fitted or top-dose-only effect, or another doubt; inactive means no such curve, though single readings can be large; an effect the other way counts as inactive or inconclusive.
# What was measured:
# [1] = qHTS assay to identify small molecule inhibitors of chordoma cells - UCH-1 (AID 1259355); further: nearly all actives have a fitted effect of over 55% in size
# Method in brief: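 A 48hr growth-inhibition format: each drug tested at 15 concentrations together with added auranofin, camptothecin, doxorubicin, rubitecan and topotecan, with cell viability quantified as CellTiter-Glo luminescence.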
# [2] = qHTS assay to identify small molecule inhibitors of chordoma cells - UCH-2 (AID 1259356); further: series mostly up to about 46 µM
# [3] = Identifying Small Molecule Inhibitors of Pancreatic Cancer Stem Cells (SN12C, Adherent) (AID 1259358);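 further: cell survival measured after 48 h of compound exposure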
# Method in brief: (§1)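 Viability is scored by CellTiter-Glo luminescence 48 h after dosing, expressed as percent activity against vehicle and no-cell references. Spheroid formats rely on cells cultured 14 days in stem cell media beforehand.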
# [4] = Identifying Small Molecule Inhibitors of Pancreatic Cancer Stem Cells (SN12C, Spheroid) (AID 1259360); conditions: Potency: SN12C spheroid viability
# Method in brief: (§2)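 Endpoint: ATP-based luminescence, 48 h drug exposure. Bortezomib at 9.2 uM final as full-kill control; DMSO vehicle as negative control; activity normalized between vehicle and cell-free wells.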
# [5] = qHTS Screen of the MIPE 4.0 Collection Against Ewings Sarcoma (TC32) (AID 1259256); further: nearly all actives have a fitted effect of over 45% in size; further: potency means the concentration at half of the fitted maximal effect
# Method in brief: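 Compound titrations go onto adherent log-phase cells 4 h after seeding, incubate 48 h at 37C, then CellTiter-Glo luminescence reports viability relative to DMSO and cell-free controls.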
# [6] = Identifying Small Molecule Inhibitors of Pancreatic Cancer Stem Cells (A278, Adherent) (AID 1259361);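 further: viability read after 48 h compound exposure; nearly all actives have a fitted effect of over 35% in size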
# Method in brief: as §1
# [7] = P-glycoprotein substrates identified in KB-3-1 adenocarcinoma cell line, qHTS therapeutic library screen (AID 1346986); further: nearly all actives have a fitted effect of over 60% in size;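 further: potency means the concentration at half of the fitted maximal effect; potency is for cytotoxicity meaning loss of cell viability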
# Method in brief: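 Using luminescence to quantify ATP, parental and P-gp-overexpressing KB cells were compared after 72 h compound titration. KB-8-5-11 was also run with the P-gp inhibitor tariquidar.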
# [8] = Identifying Small Molecule Inhibitors of Pancreatic Cancer Stem Cells (A2780, Spheroid) (AID 1259357); conditions: Potency: A2780 spheroid viability; further: potency means the concentration at half of the fitted maximal effect;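 further: spheroids pre-formed over 14 days in stem cell medium on hydrogel; compound exposure lasted 48 h before the ATP luminescence read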
# Method in brief: as §2
compound,measurement,setting,value
COc1ccc2nc(S(=O)Cc3ncc(C)c(OC)c3C)[nH]c2c1 (centres undefined),Potency,[1],inactive
same,outcome,[2],inactive
same,Potency,[3],inactive
same,Potency,[4],inactive
C[C@H](NC(=O)Cc1cc(F)cc(F)c1)C(=O)N[C@@H]1C(=O)N(C)c2ccccc2-c2ccccc21,Potency,[5],11.8 µM (active)
same,Potency,[4],inactive
same,IC50 (viability decrease),[6],inactive
same,Potency,[7],inactive
CC(C)C[C@H](NC(=O)[C@@H](O)[C@H](N)Cc1ccccc1)C(=O)O,Potency,[5],23.5 µM (active)
same,Potency,[4],inactive
same,IC50 (viability decrease),[6],inactive
COc1ccc([C@@H]2CC(=O)c3c(O)cc(O[C@@H]4O[C@H](CO[C@@H]5O[C@@H](C)[C@H](O)[C@@H](O)[C@@H]5O)[C@@H](O)[C@H](O)[C@@H]4O)cc3O2)cc1O,Potency,[5],inactive and 23.5 µM (active)
same,Potency,[7],inactive
CNCc1ccc(-c2[nH]c3cc(F)cc4c3c2CCNC4=O)cc1,Potency,[5],16.6 µM (active)
same,IC50 (viability decrease),[6],20.9 µM (active)
C[C@@H]1C[C@H]2[C@@H]3CCC4=CC(=O)C=C[C@]4(C)C3(F)[C@@H](O)C[C@]2(C)[C@@]1(O)C(=O)CO (some centres undefined),Potency,[8],inactive
same,Potency,[4],inactive
same,IC50 (viability decrease),[6],23.5 µM (active)
CN(C)c1ccc(Nc2nc(N)n(C(=O)c3c(F)cccc3F)n2)cc1,Potency,[8],18.7 µM (active)
same,IC50 (viability decrease),[6],16.6 µM (active)
O=C(Nc1nc2ccccc2n1CCN1CCOCC1)c1cccc([N+](=O)[O-])c1,Potency,[5],18.7 µM (active)
same,Potency,[7],inactive
COc1ccc(CC2=NN3C([C@@H](CCc4ccccc4)[C@@H](C)O)=NC(C)C3C(=O)N2)cc1OC (some centres undefined),Potency,[5],inactive
same,Potency,[4],inactive
same,IC50 (viability decrease),[6],23.5 µM (active)
CCOc1ccc(Cc2cc([C@@H]3O[C@H](CO)[C@@H](O)[C@H](O)[C@@H]3O)ccc2Cl)cc1,Potency,[8],inactive
same,Potency,[4],inactive
CC(=O)NC(C)c1ccc(Oc2ccc(OC(C)C)cc2)cc1 (centres undefined),Potency,[5],inactive
same,Potency,[4],inactive
CCOc1cc(N2CCC(O)CC2)ccc1Nc1ncc2c(n1)N(C)c1ccccc1C(=O)N2C,Potency,[5],16.6 µM (active)
same,Potency,[7],8.2 µM (active)
CC(C=CC1=C(C)CCCC1(C)C)=CC=CC(C)=CC(=O)O,Potency,[5],20.9 µM (active) and 3.72 µM (active)
same,Potency,[7],inactive
CCCc1nc2c(C)cc(-c3nc4ccccc4n3C)cc2n1Cc1ccc(-c2ccccc2C(=O)O)cc1,Potency,[1],inactive
same,outcome,[2],inactive
same,Potency,[8],inactive
same,Potency,[4],inactive
same,IC50 (viability decrease),[6],inactive
COc1nc(-c2ccc3c(c2)OCO3)n(-c2ccc(NC(=O)CSc3ccccc3)cc2)n1,Potency,[4],inactive
